Assay results reported in PubChem BioAssay.
The source made the active and inactive calls.

What was measured:
[1] = test system: Plasmodium falciparum Sir2 (PF13_0152, Sir2A); assay: Plasmodium falciparum Sir2A binding compounds – biochemical, small-molecule microarray, 635 nm fluorescence, primary screen (AID 1098); conditions: fluorescence 635 nm, higher = more signal;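 also: score merges spot fluorescence intensity with its signal-to-noise ratio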
[2] = probe aDKK1 binding to arrayed compounds – biochemical, biotinylated probe, 635/667 nm fluorescence, primary screen (AID 1099); conditions: small-molecule microarray, higher = more signal;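 also: score merges 667nm spot fluorescence with signal to noise across triplicate slides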
[3] = probe aCHRDL2 binding to arrayed compounds – biochemical, biotinylated probe, 635/667 nm fluorescence, primary screen (AID 1100); conditions: small-molecule microarray, higher = more signal
[4] = change in splice reporter luminescence, either direction, cell-based, HEK293, spliceosome inhibition project, primary screen (AID 1101); conditions: HEK293 splicing luciferase reporter, 24 h, higher = more signal, called active from +8 up or from −8 down;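 also: HEK293 cells carrying a splicing-competent luciferase reporter gene; test concentration not given here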
[5] = target: Fibroblast growth factor 10 (Homo sapiens) (UniProt O15520); assay: compounds binding fibroblast growth factor 10 – biochemical, small-molecule microarray, 635 nm fluorescence, primary screen (AID 1102); conditions: FGF10 binding, fluorescence 635 nm, higher = more signal
Sequence of Fibroblast growth factor 10 (Homo sapiens) (O15520 whole entry, looked up): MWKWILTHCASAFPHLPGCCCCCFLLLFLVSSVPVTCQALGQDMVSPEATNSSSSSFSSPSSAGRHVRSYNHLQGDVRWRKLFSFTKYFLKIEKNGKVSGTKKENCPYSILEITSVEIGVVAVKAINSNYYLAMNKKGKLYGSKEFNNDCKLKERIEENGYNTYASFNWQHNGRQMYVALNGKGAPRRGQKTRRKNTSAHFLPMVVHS

[6] = test system: glycogen synthase kinase-3 (GSK3A per assay name; protocol says GSK3B); assay: compounds binding glycogen synthase kinase-3 – biochemical, small-molecule microarray, 635 nm fluorescence, GSK3A, primary screen (AID 1103); conditions: fluorescence 635 nm, higher = more signal; also: the record names both GSK3A and GSK3B
[7] = target: Epidermal growth factor receptor (Homo sapiens) (UniProt P00533); assay: compounds binding epidermal growth factor receptor – biochemical, small-molecule microarray, 635 nm fluorescence, primary screen (AID 1104); conditions: EGFR binding, higher = more signal;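 also: score merges 667 nm emission intensity with spot signal to noise over triplicate slides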
Sequence of Epidermal growth factor receptor (Homo sapiens) (P00533 whole entry, looked up): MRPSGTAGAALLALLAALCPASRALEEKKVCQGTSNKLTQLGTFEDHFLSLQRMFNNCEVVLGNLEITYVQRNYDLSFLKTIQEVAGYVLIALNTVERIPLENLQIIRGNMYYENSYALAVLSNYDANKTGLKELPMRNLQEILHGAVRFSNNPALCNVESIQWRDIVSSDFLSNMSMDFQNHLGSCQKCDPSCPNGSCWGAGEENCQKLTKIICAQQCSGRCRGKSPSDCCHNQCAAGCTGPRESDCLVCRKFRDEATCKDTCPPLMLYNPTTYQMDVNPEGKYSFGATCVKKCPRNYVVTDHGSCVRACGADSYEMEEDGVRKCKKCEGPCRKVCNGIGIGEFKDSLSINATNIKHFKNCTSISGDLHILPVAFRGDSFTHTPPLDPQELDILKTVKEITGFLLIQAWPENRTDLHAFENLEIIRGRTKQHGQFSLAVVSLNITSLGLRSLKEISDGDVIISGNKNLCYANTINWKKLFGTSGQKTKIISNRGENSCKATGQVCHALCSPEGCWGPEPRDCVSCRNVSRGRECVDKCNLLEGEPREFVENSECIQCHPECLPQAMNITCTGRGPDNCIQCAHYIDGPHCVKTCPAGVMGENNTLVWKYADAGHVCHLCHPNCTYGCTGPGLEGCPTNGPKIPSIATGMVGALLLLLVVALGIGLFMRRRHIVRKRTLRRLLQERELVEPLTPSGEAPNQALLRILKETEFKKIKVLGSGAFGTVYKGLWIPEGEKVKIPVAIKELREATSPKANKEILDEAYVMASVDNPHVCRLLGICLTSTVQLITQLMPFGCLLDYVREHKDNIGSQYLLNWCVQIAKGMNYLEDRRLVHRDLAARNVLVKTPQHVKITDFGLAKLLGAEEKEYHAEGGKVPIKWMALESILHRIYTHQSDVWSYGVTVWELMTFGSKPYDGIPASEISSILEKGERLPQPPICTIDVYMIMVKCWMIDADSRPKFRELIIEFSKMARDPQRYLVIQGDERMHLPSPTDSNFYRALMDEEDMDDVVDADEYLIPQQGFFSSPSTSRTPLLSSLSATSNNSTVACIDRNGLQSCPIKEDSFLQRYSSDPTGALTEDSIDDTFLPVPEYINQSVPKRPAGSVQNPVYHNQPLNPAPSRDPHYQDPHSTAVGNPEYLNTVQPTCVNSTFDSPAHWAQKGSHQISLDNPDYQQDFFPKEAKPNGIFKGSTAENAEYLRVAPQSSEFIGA

[8] = target: Follistatin-related protein 3 (Homo sapiens) (UniProt O95633); assay: compounds binding follistatin-related protein 3 – biochemical, small-molecule microarray, 635 nm fluorescence, primary screen (AID 1105); conditions: FSTL3 binding, higher = more signal;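 also: score merges emission near 667 nm and signal to noise per printed spot across three slides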
Sequence of Follistatin-related protein 3 (Homo sapiens) (O95633 whole entry, looked up): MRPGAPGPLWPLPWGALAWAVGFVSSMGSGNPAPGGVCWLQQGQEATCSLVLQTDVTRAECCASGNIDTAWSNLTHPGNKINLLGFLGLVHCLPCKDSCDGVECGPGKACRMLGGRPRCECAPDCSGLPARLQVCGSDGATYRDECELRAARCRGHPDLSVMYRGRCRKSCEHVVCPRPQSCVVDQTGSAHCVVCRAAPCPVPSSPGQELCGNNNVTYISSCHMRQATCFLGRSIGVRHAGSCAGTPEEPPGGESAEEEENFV

[9] = target: Dickkopf-related protein 1 (Homo sapiens) (UniProt O94907); assay: small molecules binding DKK1 protein – biochemical, small-molecule microarray, 635 nm fluorescence scan, primary screen (AID 1106); conditions: higher = more signal;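 also: score merges emission near 667 nm with signal to noise over three replicate slides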
Sequence of Dickkopf-related protein 1 (Homo sapiens) (O94907 whole entry, looked up): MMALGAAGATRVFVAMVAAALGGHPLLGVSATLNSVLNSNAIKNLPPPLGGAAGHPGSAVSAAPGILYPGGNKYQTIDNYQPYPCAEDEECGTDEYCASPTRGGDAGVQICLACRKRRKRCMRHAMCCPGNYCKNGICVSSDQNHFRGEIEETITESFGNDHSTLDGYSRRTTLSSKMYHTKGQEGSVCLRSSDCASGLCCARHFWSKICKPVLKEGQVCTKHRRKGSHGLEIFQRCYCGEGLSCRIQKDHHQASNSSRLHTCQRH

[10] = test system: Inhibin beta A chain (activin A); assay: small molecules binding activin A – biochemical, small-molecule microarray, 635 nm fluorescence scan, primary screen (AID 1107); conditions: INHBA, higher = more signal;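 also: mouse activin A protein probed at 4.33 µg/mL on printed slides; score merges bound-protein fluorescence near 667 nm with spot signal-to-noise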
[11] = test system: Human papillomavirus type 1a protein E7 (residues 44-93); assay: small molecules binding HPV E7 44-93 – biochemical, small-molecule microarray, residues 44-93, 635 nm fluorescence, primary screen (AID 1108); conditions: fluorescence 635 nm, higher = more signal;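 also: E7 fragment applied at 1 µg/mL in TBST for 1 h at 4 C; score combines spot fluorescence with its signal to noise ratio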
[12] = hepatitis C replication reporter changes, two-sided – Huh7 cells, luciferase reporter, HCV replication inhibitor project, primary screen (AID 1109); conditions: Huh7 HCV replicon luciferase reporter, 48 h; higher = more signal;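 also: huh7 hepatoma cells harbouring a luciferase neomycin HCV replicon reporter; luciferase luminescence as measure of HCV replicon replication; test concentration not given here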
[13] = target: Left-right determination factor 2 (Homo sapiens) (UniProt O00292); assay: small molecules binding LEFTY2 protein – biochemical, small-molecule microarray, 635 nm fluorescence scan, primary screen (AID 1110); conditions: higher = more signal
Sequence of Left-right determination factor 2 (Homo sapiens) (O00292 whole entry, looked up): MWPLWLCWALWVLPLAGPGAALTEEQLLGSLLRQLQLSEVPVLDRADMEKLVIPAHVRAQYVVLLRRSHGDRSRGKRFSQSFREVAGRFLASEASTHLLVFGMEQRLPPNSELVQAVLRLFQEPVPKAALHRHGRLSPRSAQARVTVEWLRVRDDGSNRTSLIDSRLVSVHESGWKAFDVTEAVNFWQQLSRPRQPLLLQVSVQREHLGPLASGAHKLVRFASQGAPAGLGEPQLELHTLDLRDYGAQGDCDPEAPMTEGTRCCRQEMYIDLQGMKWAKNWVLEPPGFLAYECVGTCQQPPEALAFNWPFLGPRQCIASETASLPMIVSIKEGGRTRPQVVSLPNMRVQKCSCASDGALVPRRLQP

[14] = target: Calmodulin-1 (Homo sapiens) (UniProt P0DP23); assay: small molecules binding calmodulin-1 with EGTA – biochemical, small-molecule microarray, Cy5-labelled CALM1, profiling panel (AID 1111); conditions: Cy5-CALM1 binding fluorescence, higher = more signal;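 also: labelled calmodulin applied in Tris saline Tween buffer holding calcium plus EGTA and DTT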
[15] = target: Calmodulin-1 (Homo sapiens) (UniProt P0DP23); assay: small molecules binding Ca-loaded calmodulin-1 – biochemical, small-molecule microarray, Cy5-labelled CALM1, plus calcium, artefact control for SMM control-protein annotation, profiling panel (AID 1112); conditions: Cy5-CALM1 binding fluorescence, higher = more signal;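 also: score merges spot fluorescence with signal to noise from triplicate slides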
[16] = probe aWnt5a binding to arrayed compounds – biochemical, biotinylated probe, 635/667 nm fluorescence, primary screen (AID 1113); conditions: small-molecule microarray, higher = more signal;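 also: score merges 667 nm fluorescence intensity with signal-to-noise per printed feature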
[17] = probe aShh binding to arrayed compounds – biochemical, biotinylated probe, 635/667 nm fluorescence, primary screen (AID 1114); conditions: small-molecule microarray, higher = more signal;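 also: probe is biotin-labelled aShh protein from a stem cell growth factor screen; measures binding of labelled protein to compounds printed on the slide; score merges feature fluorescence at 667 nm with signal-to-noise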
[18] = probe aNog binding to arrayed compounds – biochemical, biotinylated probe, 635/667 nm fluorescence, primary screen (AID 1115); conditions: small-molecule microarray, higher = more signal;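 also: probe is biotinylated aNog protein used at 0.15 µg/mL for 1 h at 4 C; z-score combines 667 nm fluorescence of each spot with its signal to noise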
[19] = target: Torsin-1A-interacting protein 1 (Homo sapiens) (UniProt Q5JTV8); assay: compound microarray binding of lysate hLAP1 – cell lysate, small-molecule microarray, COS7 lysate, 635/667 nm fluorescence, primary screen (AID 1116); conditions: 635 nm fluorescence, higher = more signal
Sequence of Torsin-1A-interacting protein 1 (Homo sapiens) (Q5JTV8 whole entry, looked up): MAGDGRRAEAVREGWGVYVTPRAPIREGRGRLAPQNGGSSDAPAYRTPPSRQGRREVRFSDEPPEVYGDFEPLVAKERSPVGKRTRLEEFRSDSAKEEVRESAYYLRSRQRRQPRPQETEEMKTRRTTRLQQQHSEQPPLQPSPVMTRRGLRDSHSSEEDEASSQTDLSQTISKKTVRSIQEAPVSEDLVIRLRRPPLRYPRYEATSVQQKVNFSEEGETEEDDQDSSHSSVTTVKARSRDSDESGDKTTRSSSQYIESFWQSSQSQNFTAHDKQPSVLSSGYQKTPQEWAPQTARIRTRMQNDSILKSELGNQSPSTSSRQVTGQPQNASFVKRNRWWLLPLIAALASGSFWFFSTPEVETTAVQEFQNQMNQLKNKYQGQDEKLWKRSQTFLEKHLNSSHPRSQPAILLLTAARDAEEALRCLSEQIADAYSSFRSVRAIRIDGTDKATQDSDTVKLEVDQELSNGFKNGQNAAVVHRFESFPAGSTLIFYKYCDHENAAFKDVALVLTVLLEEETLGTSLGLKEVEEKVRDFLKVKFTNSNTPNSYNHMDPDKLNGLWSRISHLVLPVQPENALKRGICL

[20] = target: Alpha-bungarotoxin (Bungarus multicinctus) (UniProt P60615); assay: compounds binding labelled alpha-BTX control protein – biochemical, small-molecule microarray, Alexa647 label, 635/667 nm fluorescence, artefact control for SMM control protein annotation, profiling panel (AID 1117); conditions: alpha-BTX-A647 binding fluorescence, higher = more signal
Sequence of Alpha-bungarotoxin (Bungarus multicinctus) (P60615 whole entry, looked up): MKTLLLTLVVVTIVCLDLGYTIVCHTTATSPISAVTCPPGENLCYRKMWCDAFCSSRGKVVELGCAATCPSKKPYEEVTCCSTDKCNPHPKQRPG

SMILES	composite z-score [1]	composite z-score [2]	composite z-score [3]	z-score [4]	composite z-score [5]	composite z-score [6]	composite z-score [7]	composite z-score [8]	composite z-score [9]	composite z-score [10]	composite z-score [11]	z-score [12]	composite z-score [13]	composite z-score [14]	composite z-score [15]	composite z-score [16]	composite z-score [17]	composite z-score [18]	composite z-score [19]	composite z-score [20]
CCCNC(=O)[C@@]1(C)c2ccccc2C(=O)N(Cc2ccccc2)[C@H]1c1ccc(CO)cc1	0.956	0.74	0.963	1.34 (inactive)	0.391	-0.136	-1.54	-0.487	-0.766	-0.765	0.391	0.398	-0.626	-0.0596	0.095	-0.197	-0.0421	-0.378	0.78	-0.612
[N-]=[N+]=NCc1ccccc1C[C@]1(C(=O)N2CCOCC2)COC(c2ccc(OCCCO)cc2)=N1	0.947	1.05	1.05	-0.363 (inactive)	0.396	0.935	-0.505	0.0724	-0.921	0.983	1.01	-1.54	-0.305	2.35	0.822	0.168	0.0326	1.87	2.22	0.326
NC(=O)[C@@H]1[C@H]2C(=O)O[C@H](c3ccccc3)[C@H](c3ccccc3)N2[C@H](c2ccc(OCCO)cc2)[C@@]12C(=O)Nc1ccc(C#CCCO)cc12	0.344	0.585	0.823	1.02 (inactive)	0.372	-0.168	-0.385	-0.12	0.0322	0.297	-1.04	-1.41	-0.483	1.09	0.209	0.0973	0.166	-0.329	0.628	1.13
CN1C(=O)C2C=CC(C(O)c3ccc(I)cc3)N(Nc3ccccc3)C2C1=O (stereo not given)	1.23	0.158	0.926	0.623 (inactive)	1.16	0.995	0.271	1.31	-0.158	0.966	1.33	0.132	0.136	1.63	0.544	0.172	0.36	0.551	0.0151	1.26
CC1CC/C=C\[C@H]2OC34C=CCN(CCN5CCOCC5)C(=O)[C@H]3N(C(C)CO)C(=O)[C@@H]4C2C(=O)O1 (stereo not given in full)	0.489	-0.356	-0.415	1.02 (inactive)	-0.42	-0.42	-0.599	-0.214	-0.0076	1.14	0.523	-0.91	-0.536	-0.666	-1.4	-0.199	0.147	-0.373	-0.719	-0.807
COc1ccc(C(=O)Nc2cccc(CN3C(=O)[C@@]4(O[C@@H](CC(=O)N(CCO)Cc5ccccc5)[C@H]([Si](C)(C)c5ccc(OC)cc5)[C@H]4C)c4ccccc43)c2)cc1	1.4	-0.566	-0.0709	-2.23 (inactive)	-0.0511	0.196	0.0627	0.823	0.26	0.636	1.18	-3.89	0.344	0.822	-0.0254	-0.187	-0.206	-0.38	1.12	0.681
